Screening results (PubChem BioAssay)
RE007 growth inh: qHTS Assay for Inhibitors of the HIV-1 protein Vpr; S. pombe RE007 Vpr strain, BacTiter-Glo ATP luminescence, 24 h; Potency, µM (doses to about 92.2 µM), actives largely listed as inhibitors; hit rate 0.21% among 360,000; AID 651644, 2012; active = well fitted falling curve with a large enough effect; inconclusive = small, poorly fitted or top-dose-only effect; inactive = no such curve, though single readings can be large or run the other way; note: nearly all actives have a fitted effect of over 50% in size
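Fission yeast strain RE007, carrying one chromosomally integrated HIV-1 vpr copy, was seeded at OD 0.01 in PMG+AL medium with 23 nL pinned compound. After 24 h at 30 °C and 99% humidity, viability was read by BacTiter-Glo luminescence.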
TbPYK inhibitor: qHTS of Trypanosoma Brucei Inhibitors | TbPYK enzyme, Kinase-Glo Plus ATP luminescence, 45 min | hit rate 0.12% among 410,000 | Potency, µM (titrated, usually from 76.8 µM), hits mostly inhibitors | AID 624173, 2012; note: nearly all actives have a fitted effect of over 50% in size
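TbPYK + substrate in 50 mM TEA pH 7.2, 100 mM KCl, 10 mM MgCl2, 0.05% BSA, 0.01% Tween-20; cpd pinned; ADP 130 uM final; 45 min RT; Kinase-Glo Plus 10 min; luminescence endpoint.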
Sm TGR block: qHTS Assay for the Inhibitors of Schistosoma Mansoni Peroxiredoxins; Schistosoma mansoni thioredoxin glutathione reductase (TGR), Q962Y6; purified TGR, DTNB reduction, TNB absorbance 405 nm; Potency, µM (titrated, usually from 114 µM), actives largely listed as inhibitors; hit rate 3% among 360,000; note: nearly all actives have a fitted effect of over 60% in size
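First, TGR (20 nM dispensed) and NADPH were mixed with compound. Second, a 15 min room-temperature incubation followed. Third, further NADPH and then DTNB were added to start the reaction. Finally, TNB absorbance was monitored kinetically.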
LmPK inh: qHTS Assay for Inhibitors of Leishmania Mexicana Pyruvate Kinase (LmPK); Q27686; purified LmPK, Kinase-Glo ATP luminescence, 1 h; Potency, µM (doses to about 57.5 µM), actives largely listed as inhibitors; hit rate 0.37% among 290,000
Target sequence (Q27686 whole entry, looked up): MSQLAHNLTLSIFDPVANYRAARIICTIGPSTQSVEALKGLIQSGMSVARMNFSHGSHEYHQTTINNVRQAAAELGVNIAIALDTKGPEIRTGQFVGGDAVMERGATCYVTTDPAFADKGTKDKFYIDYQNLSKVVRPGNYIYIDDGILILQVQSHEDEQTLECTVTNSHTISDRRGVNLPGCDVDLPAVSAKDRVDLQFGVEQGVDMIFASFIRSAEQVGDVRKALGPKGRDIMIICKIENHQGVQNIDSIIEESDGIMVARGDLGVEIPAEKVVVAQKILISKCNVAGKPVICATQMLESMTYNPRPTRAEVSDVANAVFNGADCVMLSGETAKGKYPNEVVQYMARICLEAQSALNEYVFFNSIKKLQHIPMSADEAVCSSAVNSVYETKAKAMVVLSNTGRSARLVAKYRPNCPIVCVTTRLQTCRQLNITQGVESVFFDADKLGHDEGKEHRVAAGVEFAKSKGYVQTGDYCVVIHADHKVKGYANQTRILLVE
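Pyruvate kinase activity monitored as ATP production (luciferase luminescence). Conditions: 0.1 nM enzyme, 0.5 mM PEP, 0.1 mM ADP, 1 h, RT; normalized against uninhibited and no-enzyme wells.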
FBPA Giardia inh: qHTS Assay for Inhibitors of Fructose-1,6-bisphosphate Aldolase from Giardia Lamblia; A8B2U2; purified Giardia FBPA; Potency, µM (titrated, usually from 59.6 µM), hits mostly inhibitors; hit rate 0.71% among 290,000; note: nearly all actives have a fitted effect of over 55% in size
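40 nM FBPA preincubated 10 min at RT with compound (up to 57.5 uM final), then substrate plus GAPDH/TPI/NAD/arsenate coupling and diaphorase/resazurin added. Fluorescence read after 20 min at RT, 525/598 nm.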
NS1 inh: qHTS Assay for Inhibitors of Influenza NS1 Protein Function; Potency, µM (highest dose often 46.1 µM); hit rate 0.4% among 270,000; AID 2326, 2010; calls by dose curve; note: actives are rising curves; nearly all actives have a fitted effect of over 50% in size
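In this qHTS, NS1 from influenza A is expressed in budding yeast, where it slows growth. Cells are switched from glucose to 2% galactose medium (pH 6.0, -URA), treated with compound, and growth recovery is read at OD600.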
Hits are given with their value; . = inactive; ? = inconclusive; / = no result shown; [ ] = another dose, or the depositor's remark. In the library only some 3.5% were active in any assay of this set; here they are far more common. Unless noted, calls come from the whole dose curve; as a rule, active = well fitted curve in the direction sought with a large enough effect; inconclusive = small, poorly fitted or top-dose-only effect, or another doubt; inactive = no such curve, though single readings can be large; an effect the other way counts as inactive or inconclusive.

SMILES	RE007 growth inh	TbPYK inhibitor	Sm TGR block	LmPK inh	FBPA Giardia inh	NS1 inh
Cc1ccc(CCNC(=O)c2cc3n(n2)CCCN(Cc2ccc(C)cc2)C3=O)cc1	/	.	.	/	/	/
CCCCOc1cccc(C(=O)NC(=S)Nc2ccc(Cl)c(C(=O)O)c2)c1	.	.	.	.	.	.
COc1ccc(Cn2c(N)c(C(=O)NCc3ccco3)c3nc4ccccc4nc32)cc1OC	.	.	35µM	.	.	?
O=C1NC(=O)N(c2ccccc2)C(=O)/C1=C/c1ccc2c(c1)Cc1ccccc1-2	/	/	?	.[11.5 µM]	.	/
Cc1ccc(CNC(=O)CCC2CCCN(Cc3cccc4c3OCO4)C2)o1 (stereo not drawn)	.	.	?	.	.	.
COc1cccc(NC(=S)Nc2cccnc2)c1	.	.	40µM	.	.	.
COc1cccc(CNC(=O)c2ccc(-c3nc(COc4ccccc4)c(C)o3)cc2)c1	/	.	.	/	/	/
C=CCS(=O)(=O)c1nc2ccccc2s1	.	.	14µM	.	.	.
CC(C)N1C(=O)CC2(CC[N+](C)(CCOC(=O)C(c3ccccc3)c3ccccc3)CC2)C1=O (stereo not drawn)	.	.	50µM	.	?	.
CCc1c(C)c(C#N)c2nc3ccccc3n2c1Cl	/	/	11µM	.	.	.
CC(=O)Oc1ccc(N2C(=O)C3C(C2=O)C(C(=O)c2ccc(Cl)cc2)N2CCCC32)cc1 (stereo not drawn)	.	.	20µM	.	.	.
COc1cccc(C(=O)Nc2cccc(-c3nc4ncccn4c3C)c2)c1	/	.	.	/	/	/
Cc1cccc(NC(=S)NC(=O)C2CC2)c1	/	/	35µM	.	/	.
Cc1ccc(S(=O)(=O)CCc2nnc(N)s2)cc1C	.	.	.	.	.	.
O=C1N/C(=C/c2ccc(N3CCOCC3)o2)C(=O)N1c1ccccc1	.	?	8.9µM	.	?	.
O=C(O)/C=C\C(=O)NCc1ccccc1	.	.	.	.	.	.
COc1cc(CN(C)Cc2ccccc2)cc(OC)c1O	.	.	11µM	.	?	.
CC(=O)c1ccc2noc(-c3ccc(Cl)cc3)c2c1	.	.	28µM	.	.	/
O=C(COC(=O)c1ccc([N+](=O)[O-])s1)Nc1ccc(F)cc1	?	.	14.1µM	/	/	/
Cc1ccc(N2C(=O)C(Cl)=C(NCCO)C2=O)c(C)c1	.	.	8.9µM	.	.	.
CCc1ccc2[nH]c(=O)c(C(c3nnnn3CCOC)N3CCN(c4ccc(F)cc4)CC3)cc2c1 (stereo not drawn)	.	.	50µM	.	.	.
COc1ccc(-c2nc3c(Br)c(N)c(Br)cc3o2)cc1	.	.	.	22µM	?	.
CCC(=O)OCCNc1cc(Sc2nc3ccccc3[nH]2)c2nonc2c1[N+](=O)[O-]	.	.	0.56µM	.	?	.
O=C1C(=O)N(CCCN2CCOCC2)C(c2ccc(F)cc2)/C1=C(/O)c1ccccc1 (stereo not drawn)	.	.	?	.	.	.
Cc1ccccc1CSc1cn(CC(=O)N2CCCC2)c2ccccc12	/	.	.	/	/	/
SMILES	RE007 growth inh	TbPYK inhibitor	Sm TGR block	LmPK inh	FBPA Giardia inh	NS1 inh
COc1ccc(C(C)=O)cc1COC(=O)CSCC(=O)Nc1ccc(C)cc1	.	.	35µM	/	/	/
Cc1ccc(/C=C/C(=O)N2CCN(S(=O)(=O)c3c(C)c(C)cc(C)c3C)CC2)o1	.	?	10µM	.	.	.
CC(/C=N/NC(=O)Cc1cccs1)=C\c1ccco1	.[3.69 µM]	/	?	.	.	.
Cc1cccc(C(=O)Nc2ccccc2SCc2cc(=O)c3cccc(C)c3[nH]2)c1	/	.	.	/	/	/
CCn1cc(C(=O)N2CCN(c3ccccc3OC)CC2)c(=O)c2cc(S(=O)(=O)N3CCCCC3)ccc21	/	.	.	/	/	/
CCCCN(C)C(=O)CS(=O)(=O)Cc1nc(-c2cccc(OC)c2)oc1C	.	.	22µM	.	.	.
CCCN1CCC(=O)N(C(CSc2ccc(Br)cc2)c2ccccc2)CC1 (stereo not drawn)	/	/	/	/	.	/
O=[N+]([O-])c1cc2cccnc2c2ncccc12	.	.	.	.	?	.
